We go through six compounds from PubChem BioAssay (NCI).

Assay [1] can be described thus: NCI Yeast Anticancer Drug Screen. Data for the rad50 strain (AID 155).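 Note: 0% = growth of vehicle-only cultures of the same strain.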 The settings on record: S. cerevisiae rad50 strain growth inhibition, hits give high values. A digest of the protocol:
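Genetically altered yeast (DNA repair pathway); compound treatment; growth inhibition vs vehicle ctrl.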

Assay [2] in a line: NCI Yeast Anticancer Drug Screen. Data for the mec2-1 strain (AID 157). The settings on record: S. cerevisiae mec2-1 strain, hits give high values. A digest of the protocol: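 Vehicle-treated cultures served as reference for growth inhibition of compound-exposed mec2-1 yeast.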
Assay [3] is described as follows: NCI Yeast Anticancer Drug Screen. Data for the sgs1 mgt1 strain (AID 161).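 Note: 0% = growth of cultures given vehicle only.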 The settings on record: S. cerevisiae sgs1 mgt1 strain, hits give high values. A digest of the protocol: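 Mutant yeast exposed to compound; growth scored against vehicle-only wells.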
Assay [4] in a line: NCI Yeast Anticancer Drug Screen. Data for the cln2 rad14 strain (AID 165).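 Note: 0% = growth equal to vehicle treated cultures.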 As to conditions: S. cerevisiae cln2 rad14 strain, hits give high values. A digest of the protocol:
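Each compound was tested on cln2 rad14 yeast. Inhibition of growth was calculated against vehicle-exposed controls.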

The nature of assay [5]: NCI Yeast Anticancer Drug Screen. Data for the bub3 strain (AID 167). As to conditions: S. cerevisiae bub3 mutant strain, hits give high values. Put shortly: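 Yeast carrying a defined mutation is treated with each compound, and growth is compared with that of vehicle-exposed cells to give inhibition.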
The nature of assay [6]: NCI Yeast Anticancer Drug Screen. Data for the mlh1 rad18 strain (AID 175). The settings on record: S. cerevisiae mlh1 rad18 strain growth inhibition, hits give high values. A digest of the protocol: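 Vehicle-treated cultures served as the reference for growth inhibition in a yeast strain carrying DNA damage repair alterations exposed to each compound.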
The mark [7] stands for this setting: at 5.0 µM (retest, dose inferred, filed as 0.5).
Setting [8] is: at 50.0 µM (retest, dose inferred, filed as 5.0).

“And” between values parts separate entries of the source, which are not always exact repeats. Identical values can stand only once. This is part of a sample that, as a whole, favours compounds with a hit. Of some 79,000 tested, about 15% had one in any assay. Values without a mark were called inactive. The source made the active and inactive calls. Cut-off read from the data, not from the text of the source: active = growth inhibition above about 70%; inactive = the rest.

As for `OCC1OC(n2cnc3c(=S)nc[nH]c32)C(O)C1O` (stereo not drawn), the growth inhibition in assay [1] (setting [7]) was -3%; in assay [1] (setting [8]) it was -13%; in assay [1] (at 50.0 µM), -0.9% and -2.3%; in assay [2] (setting [7]) it was -14%; in assay [2] (setting [8]), -14%; in assay [2] (at 50.0 µM), 8.35% and -13.8%. Moreover, the growth inhibition in assay [3] (setting [7]) is 0%; in assay [3] (setting [8]), 5%; in assay [3] (at 50.0 µM), 6.65% and -21.8%; in assay [4] (setting [7]), 20%; in assay [4] (setting [8]), -7%; in assay [4] (at 50.0 µM) it was 24.9% and -27%. The growth inhibition is 0% in assay [5] (setting [7]); -3% in assay [5] (setting [8]); 14.9% and -16.9% in assay [5] (at 50.0 µM); -13% in assay [6] (setting [7]); -14% in assay [6] (setting [8]); 3.2% and -1.15% in assay [6] (at 50.0 µM).

For `CCCCCCCCCCCCCC1=NCC(c2ccc3ccccc3c2)O1` (stereo not drawn), the growth inhibition in assay [1] (setting [7]) was -4%; in assay [1] (setting [8]) it was -13%; in assay [1] (at 50.0 µM) it was -1.9%; in assay [2] (setting [7]), -4%; in assay [2] (setting [8]) it was -2%; in assay [2] (at 50.0 µM), 4.95%. Further, the growth inhibition in assay [3] (setting [7]) is -4%; in assay [3] (setting [8]) it was -23%; in assay [3] (at 50.0 µM), -12.6%; in assay [4] (setting [7]), -6%; in assay [4] (setting [8]) it was -27%; in assay [4] (at 50.0 µM) it was 10.3%. Also, the growth inhibition is 1% in assay [5] (setting [7]); -6% in assay [5] (setting [8]); -4.7% in assay [5] (at 50.0 µM); -2% in assay [6] (setting [7]); -6% in assay [6] (setting [8]); -1.95% in assay [6] (at 50.0 µM).

Turning to `CN(C)C(=Nc1nc(=[N+](C)C)ss1)N(C)C`, the growth inhibition is -17% in assay [1] (setting [7]); -10% in assay [1] (setting [8]); 93% (active) in assay [1] (at 50.0 µM); 3% in assay [2] (setting [7]); 8% in assay [2] (setting [8]); 44.2% in assay [2] (at 50.0 µM). Also, the growth inhibition in assay [3] (setting [7]) is 8%; in assay [3] (setting [8]), -19%; in assay [3] (at 50.0 µM), 86% (active); in assay [4] (setting [7]) it was 12%; in assay [4] (setting [8]), 13%; in assay [4] (at 50.0 µM), 30.4%. Also, the growth inhibition was 10% in assay [5] (setting [7]); 10% in assay [5] (setting [8]); 49.4% in assay [5] (at 50.0 µM); 15% in assay [6] (setting [7]); 13% in assay [6] (setting [8]); 81.8% (active) in assay [6] (at 50.0 µM).

On to `CCSSC(=Nc1ccccc1)OCC(C)C`, for which the growth inhibition was 17% in assay [1] (setting [7]); 91% (active) in assay [1] (setting [8]); 62% in assay [1] (at 50.0 µM); 18% in assay [2] (setting [7]); 70% (active) in assay [2] (setting [8]); 80.4% (active) in assay [2] (at 50.0 µM). Besides, the growth inhibition is 47% in assay [3] (setting [7]); 97% (active) in assay [3] (setting [8]); 71.8% (active) in assay [3] (at 50.0 µM); 50% in assay [4] (setting [7]); 92% (active) in assay [4] (setting [8]); 30.8% in assay [4] (at 50.0 µM). In addition, the growth inhibition in assay [5] (setting [7]) was 52%; in assay [5] (setting [8]), 97% (active); in assay [5] (at 50.0 µM) it was 84.4% (active); in assay [6] (setting [7]), 23%; in assay [6] (setting [8]), 82% (active); in assay [6] (at 50.0 µM), 80% (active).

For the compound `CN(C)c1ccc(/C=C/c2sc3ccccc3[n+]2C)cc1`, the growth inhibition in assay [1] (setting [7]) was -39% and 14%; in assay [1] (setting [8]), 99% (active) and 98% (active); in assay [1] (at 50.0 µM) it was 99.2% (active); in assay [2] (setting [7]) it was -16% and 49%; in assay [2] (setting [8]) it was 99% (active); in assay [2] (at 50.0 µM) it was 99.2% (active) and 99.4% (active). In addition, the growth inhibition in assay [3] (setting [7]) is -2% and 16%; in assay [3] (setting [8]), 72% (active) and 99% (active); in assay [3] (at 50.0 µM), 99.5% (active) and 99.4% (active); in assay [4] (setting [7]), -2% and 13%; in assay [4] (setting [8]), 99% (active) and 98% (active); in assay [4] (at 50.0 µM), 98.8% (active) and 99.3% (active). Further, the growth inhibition in assay [5] (setting [7]) is 12% and -4%; in assay [5] (setting [8]), 99% (active); in assay [5] (at 50.0 µM) it was 99.4% (active) and 99.3% (active); in assay [6] (setting [7]) it was 7% and 22%; in assay [6] (setting [8]) it was 99% (active); in assay [6] (at 50.0 µM), 99.3% (active) and 99.2% (active).

In the case of `CCOC(=O)C(Cc1c[nH]c2cc([N+](=O)[O-])ccc12)NS(=O)(=O)c1ccc2ccccc2c1` (stereo not drawn), the growth inhibition in assay [1] (setting [7]) was -19%; in assay [1] (setting [8]), 96% (active); in assay [1] (at 50.0 µM), 95.3% (active); in assay [2] (setting [7]), 2%; in assay [2] (setting [8]), 98% (active); in assay [2] (at 50.0 µM), 97.3% (active). Moreover, the growth inhibition in assay [3] (setting [7]) was -4%; in assay [3] (setting [8]), 98% (active); in assay [3] (at 50.0 µM) it was 97.2% (active); in assay [4] (setting [7]), -17%; in assay [4] (setting [8]), 94% (active); in assay [4] (at 50.0 µM), 94.2% (active). Further, the growth inhibition in assay [5] (setting [7]) is 9%; in assay [5] (setting [8]), 98% (active); in assay [5] (at 50.0 µM), 97.8% (active); in assay [6] (setting [7]), -19%; in assay [6] (setting [8]), 97% (active); in assay [6] (at 50.0 µM), 95.7% (active).
